Compound activity: PubChem, several laboratories
Only some compounds are listed: those with a hit (about 1.6% of all), similar ones and a draw of the others.
NPR1 activator – GC-A stimulated cGMP production enhancers – HEK293 GC-A cells, cGMP TR-FRET, EC30 ANP, primary screen; 0% at EC30 ANP, 100% saturating ANP; 0.14% of 370,000 active; activation, % at 10 µM; Atrial natriuretic peptide receptor 1 (Homo sapiens), P16066; in the data active means activation above about 40%
V-ATPase pH – regulators of yeast V-ATPase proton pumping, primary screen, pHLuorin cytosolic pH fluorescence | AID 504577, 2011 | 0.37% of 350,000 active | response, % at 10 µM | S. cerevisiae; in the data active means response mostly above about 7.3%, no sharp cut-off; inactive means mostly below about 5.4%; further: actives read high
GC-B act – human GC-B receptor activators, primary screen, HEK293 GC-B cells, cGMP TR-FRET, EC30 CNP. Atrial natriuretic peptide receptor 2 (Homo sapiens), P20594. activation, % at 10 µM. 0.11% of 370,000 active. 0% at EC30 CNP, 100% saturating CNP;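 active means activation at 10 µM reaching about 35% in either raw or pattern-adjusted values, limit read from the data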
Rev-erbA mod – modulators of Rev-erb alpha DNA binding, primary screen, biochemical, FITC-DNA, fluorescence polarization, uHTS | Nuclear receptor subfamily 1 group D member 1 (Homo sapiens), P20393 | Rev-erbα–FITC-DNA binding, 90 min | activity, % at 10 µM | 0.79% of 370,000 active;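 active means activity above about 14%, limit read from the data; passing the limit was not always enough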
Target sequence (P20393 whole entry, looked up): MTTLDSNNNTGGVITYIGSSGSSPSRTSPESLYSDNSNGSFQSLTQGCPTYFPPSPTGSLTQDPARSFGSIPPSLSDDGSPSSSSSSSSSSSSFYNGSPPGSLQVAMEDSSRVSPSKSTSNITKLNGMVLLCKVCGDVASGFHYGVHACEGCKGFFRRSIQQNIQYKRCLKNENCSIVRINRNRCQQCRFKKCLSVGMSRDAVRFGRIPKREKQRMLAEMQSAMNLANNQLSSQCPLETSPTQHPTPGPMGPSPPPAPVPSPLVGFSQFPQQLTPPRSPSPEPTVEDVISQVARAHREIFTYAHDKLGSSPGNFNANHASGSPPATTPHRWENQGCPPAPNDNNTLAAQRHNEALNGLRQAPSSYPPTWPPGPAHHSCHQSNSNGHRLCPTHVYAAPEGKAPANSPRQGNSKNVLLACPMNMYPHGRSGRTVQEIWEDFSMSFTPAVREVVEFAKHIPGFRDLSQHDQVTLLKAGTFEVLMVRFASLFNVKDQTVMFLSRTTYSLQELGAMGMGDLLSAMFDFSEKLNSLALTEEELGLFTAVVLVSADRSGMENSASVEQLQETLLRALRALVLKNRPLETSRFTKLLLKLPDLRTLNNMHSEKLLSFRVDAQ
PG9 Ab binder – binders of HIV-1 gp120 antibody PG9, primary screen, biochemical, TR-FRET. HIV-1 gp120 / PG9 antibody interaction. TR-FRET gp120-PG9 antibody binding. inhibition, % at 6.7 µM. 0.43% of 360,000 active; in the data active means inhibition above about 8.5%
Rev-erbA confirm – modulators of Rev-erb alpha DNA binding, confirmation, biochemical, FITC-DNA, fluorescence polarization, single point | shares compounds with Rev-erbA mod | 90 min | activation, % at 25 µM | 61% of 3,000 active | AID 1259319, 2017;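 active means activation at or above a set limit, or at least 3 SD above the negative control mean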
RORg counter – modulation of RORgamma DNA binding, dose response, counter-screen for Rev-erb alpha modulator project, biochemical, fluorescence polarization, FITC-DNA | shares compounds with Rev-erbA mod | purified RORgamma protein-FITC-DNA binding | IC50, µM | 8% of 910 active;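 active means Compounds whose fitted half-maximal concentration for disrupting protein-DNA binding is below 10 micromolar; the record names Rev-erb in its text, so the target is in doubt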
Hits are given with their value; 0 = inactive; - = no result shown; ! = not confirmed by another sample.

SMILES	NPR1 activator	V-ATPase pH	GC-B act	Rev-erbA mod	PG9 Ab binder	Rev-erbA confirm	others
CCCC(=O)Nc1sc2c(c1C#N)CC(C)(C)NC2(C)C	0	0	0	0	0	-
Cc1cc2cc3c(=O)[nH]c(=O)[nH]c3nc2cc1C	0	-	0	33.1	0	40.6	RORg counter=0
COc1ccc(-c2nc3c(c(=O)[nH]c(=O)n3Cc3ccccc3)n2C)cc1	0	0	0	43.4	0	0
CCc1ccc2n(-c3ccc(OC)cc3)c([S-])c(C(=O)Nc3cc(C)cc(C)c3)[n+]2c1	0	0	0	90.4	0	112.6	RORg counter=0
O=C(NCCC(c1ccccc1)c1ccccc1)c1cnc2sccn2c1=O	0	0	0	26.3	0	0
C=CCN1C=CC(=CC=C(C#N)C#N)C=C1	0	0	0	32.0	0	21.5
COC(=O)C[C@@H]1CC[C@H]2[C@@H](COc3ccc(NC(=O)NC(C)C)cc3C(=O)N2C)O1	0	-	0	0	-	-
Cc1cc2n(n1)C(c1ccc3c(c1)OCO3)Nc1c(C)cccc1-2 (stereo unspecified)	0	0	0	0	0	-
CCc1noc(C)c1C(=O)Nc1nc(-c2ccc(Cl)cc2Cl)c(C)s1	0	0	0	31.8	0	25.4
CC(Sc1nn(-c2ccc(F)cc2)c(=S)s1)C(=O)c1c(N)n(C)c(=O)n(C)c1=O (stereo unspecified)	0	0	0	22.1	0	23.5
Cc1ccc(-c2nc3ccccc3s2)cc1NC(=O)c1cc(-n2cnnc2)ccc1Cl	0	0	0	33.3	0	31.9	RORg counter=0
COc1ccc(-c2nc3c(c(=O)c4ccccc4n3C)c(=O)n2Cc2ccccc2)cc1	0	0	0	48.4	0	50.1	RORg counter=0
Nn1c(SCc2ccc([N+](=O)[O-])cc2)nnc1-c1n[nH]c2c1CCC2	0	-	0	0	-	-
COc1ccc(CN(C2CCCCC2C)S(=O)(=O)c2ccc(S(=O)(=O)N(C)C)cc2)cc1OC (stereo unspecified)	0	0	0	0	0	-
CCOc1cc(CCNC(=O)c2cc3sccc3n2CC)ccc1OC	0	-	0	0	-	-
CN(C)/C=N/C1=C(C#N)C(c2cccs2)c2ccc3ccccc3c2O1 (stereo unspecified)	0	0	0	172.8	0	117.2	RORg counter=0
O=C(c1ccccc1)c1nn(-c2ccc(Cl)cc2)cc1C(=O)c1cc2ccccc2oc1=O	0	0	0	33.9	0	0
CCCc1cc(=O)oc2cc(C)cc(OC(C)C(=O)NCc3ccncc3)c12 (stereo unspecified)	0	0	0	23.4	0	21.2
CCCCN1C(=O)N2Cc3ccccc3C2CS1(=O)=O (stereo unspecified)	0	-	0	0	-	-
Cc1ccc(-c2nnc(NCc3nc4ccccc4[nH]3)c3ccccc23)cc1S(=O)(=O)N1CCOCC1	-	0	-	-	-	-
CCOC(=O)CSc1nc(-c2ccncc2)ccc1C#N	0	0	0	0	0	-
O=C(C1=C(O)C(=O)N(c2ncccn2)C1c1ccc(Cl)cc1)c1ccco1 (stereo unspecified)	0	0	0	0	0	-
O=C(Nc1ccc(Br)cn1)c1ccc2ccccc2c1	0	0	0	0	0	-
COc1ccc2cc(C#N)c(N3CCOCC3)nc2c1	0	0	0	0	0	-
O=S(=O)(c1ccccc1)c1nnn2c1nc(NC1CCN(Cc3ccccc3)CC1)c1cc(Cl)ccc12	0	0	0	24.5	0	0
SMILES	NPR1 activator	V-ATPase pH	GC-B act	Rev-erbA mod	PG9 Ab binder	Rev-erbA confirm	others
O=C(COc1ccc([N+](=O)[O-])cc1)N(Cc1ccccc1)Cc1ccccc1	0	0	0	0	0	-
O=S(=O)(c1ccccc1)N1CCN(c2cc(-c3ccccc3)nc3ncnn23)CC1	0	0	0	0	0	-
CC(=O)NC(c1ccc(F)c(F)c1)c1nc(-c2ccc(F)c(Cl)c2)cs1 (stereo unspecified)	0	-	0	41.9	0	0
COC(=O)Cn1c(=O)c(=O)n(CC(=O)OC)c2ccccc21	0	0	0	0	0	-
C=CCN1C(=O)[C@@H](CC(=O)NCc2cccc(C(F)(F)F)c2)[C@]2(C(=O)OC)CCCCC=C12	0	-	0	0	-	-
CCCCCn1c(SCC(=O)c2ccccc2)nc2cc(C(=O)NCC3CCCO3)ccc2c1=O (stereo unspecified)	0	0	0	68.7	0	25.3
NS(=O)(=O)c1ccc(Nc2ccc([N+](=O)[O-])c3nonc23)cc1	0	0	0	26.7	0	0
COC(=O)C1CN(Cc2cn(Cc3ccccc3)nn2)CCS(=O)(=O)N1Cc1ccc(Cl)cc1 (stereo unspecified)	0	-	0	0	-	-
O=C(CSc1nnc(-c2ccccc2O)o1)Oc1ccc(OCc2ccccc2)cc1	0	0	0	36.1	0	0
Cc1cc2cc3c(cc2nc1SCc1ccccn1)OCCO3	0	0	0	44.0	0	17.2
N=C1C(c2nc3ccccc3s2)=C(O)CN1C1CCCCC1	54.0	0	0	19.7	0	0
O=[N+]([O-])c1ccc(N(c2ccccc2)c2ccccc2)cc1	0	0	0	44.4	0	35.3	RORg counter=0
CCOC(=O)c1nnn2c1nc(Nc1cccc(C(F)(F)F)c1)c1ccccc12	0	0	0	48.9	0	38.3	RORg counter=0
O=C(OC12CCCN(C1)/C(=C/c1cccc(Cl)c1)C2)c1ccc(F)cc1 (stereo unspecified)	0	-	0	0	-	-
COc1ccc(Cn2cc(CN3[C@H](Cc4ccccc4)COc4cc(Br)ccc4S3(=O)=O)nn2)cc1	0	-	0	0	-	-
Cc1ccc(CN2CCCCC(NC(=O)c3ccccc3)C2=O)cc1 (stereo unspecified)	0	-	0	0	-	-
CC(=O)CSc1nc2cc3c(cc2cc1C#N)OCCO3	0	0	0	20.2	0	19.7
Cc1[nH]c2ccccc2c1C(=O)CSc1ncn[nH]1	0	0	0	0	0	-
CN1/C(=C/C=C(C#N)C#N)C=Cc2ccccc21	0	0	0	0	0	-
O=c1c2cc3c(cc2[nH]c(=S)n1C1CCN(Cc2ccccc2)CC1)OCO3	0	0	0	15.1	0	0
COc1ccc2oc(=O)c(C(=O)NCc3ccccc3)cc2c1	0	0	0	0	0	-
COc1ccc(-c2nc3c(c(=O)[nH]c(=O)n3Cc3ccccc3)n2Cc2ccccc2)cc1	0	0	0	0	0	-
CSc1nnc2c3cc(F)ccc3n(Cc3ccccc3)c2n1	0	0	0	59.3	0	47.3	RORg counter=0
CO/N=C(\C(=O)N[C@H]1C(=O)N2C(C(=O)OCOC(=O)C(C)(C)C)=C(/C=C\c3scnc3C)CSC12)c1csc(N)n1 (stereo partly specified)	-	-	-	0	-	-
COc1cc(NC(=O)c2nccn2C)cc(C(=O)Nc2cccc(C(F)(F)F)c2)c1	0	0	0	19.1!	0	15.0
Fc1ccc(-c2nc3ccc(Br)cn3c2Cc2cccc(Cl)c2)cc1	0	-	0	28.0	0	14.0
Cc1cc(C)cc(NC(=S)N2CCC(NC(=O)C3CCCCC3)CC2)c1	0	0	0	0	0	-
CC(=O)OC1CC(C)(C)N(OC(=O)c2ccccc2)C(C)(C)C1	0	0	0	0	0	-
